In PubChem BioAssay AID1159580 (chemical genetic matrix, 2015):
Screen size: about 5,500 compounds; about 2,000 (36%) were called active. Inconclusive results (about 18%) are left out. Rule as the data show it: active = normalized growth mostly below about 0.91 (no sharp cut-off); inconclusive = no clear call, values can overlap the other calls; inactive = mostly above about 0.92. The list shows a part of the results. Where a SMILES comes first, the peptide text is derived from it. Bridges are numbered along the chain shown (N, C = ends). [ ]: non-standard residue; d: D form. The star is where a group is joined. ξ: configuration not given here. ξDab(CH2SO3H) = NC(CCNCS(=O)(=O)O)C(=O)O; Heptanoyl(6-Me) = CC(C)CCCCC(=O)*; Dab = NCC[CH](N)C(=O)O

Experiment: chemical genetic growth profiling, strain panel (AID 1159580);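 also: tested at 20 µM; growth read once vehicle control cultures reached saturation at 30 °C; 1 = growth at the plate median or of vehicle wells; lower values mean less growth of the strain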
Conditions: growth OD

Measured: normalized growth

CCC(C)C1NC(=O)C(CCNCS(=O)(=O)O)NC(=O)C(NC(=O)C(CCNCS(=O)(=O)O)NC(=O)C(NC(=O)C(CCNCS(=O)(=O)O)NC(=O)CCCCC(C)C)C(C)O)CCNC(=O)C(C(C)O)NC(=O)C(CCNCS(=O)(=O)O)NC(=O)C(CCNCS(=O)(=O)O)NC(=O)C(C(C)CC)NC1=O (configuration not stated) ({Heptanoyl(6-Me)}-[ξDab(CH2SO3H)]T[ξDab(CH2SO3H)][Dab][ξDab(CH2SO3H)]II[ξDab(CH2SO3H)][ξDab(CH2SO3H)]T; lactam 4-C; configuration not given here)
inactive: S. cerevisiae deletion strains, locus YJR075W, strain HOC1, stronger effect = lower value 1 | S. cerevisiae deletion strains, locus YKL009W, strain mrt4, stronger effect = lower value 0.986 | S. cerevisiae deletion strains, locus YKL068W, stronger effect = lower value 0.964 | S. cerevisiae deletion strains, locus YKL085W, strain MDH1 (second series), stronger effect = lower value 0.951 | S. cerevisiae deletion strains, locus YKL085W, strain MDH1, stronger effect = lower value 0.951 | S. cerevisiae deletion strains, locus YKL160W, strain elf1, stronger effect = lower value 1.02 | S. cerevisiae deletion strains, locus YKL190W, strain CNB1, stronger effect = lower value 0.969 | S. cerevisiae deletion strains, locus YKR001C, strain vps1, stronger effect = lower value 0.972 | S. cerevisiae deletion strains, locus YKR026C, strain gcn3, stronger effect = lower value 0.98 | S. cerevisiae deletion strains, locus YKR091W, strain srl3, stronger effect = lower value 0.98 | S. cerevisiae deletion strains, locus YLL001W, strain dnm1, stronger effect = lower value 0.994 | S. cerevisiae deletion strains, locus YLL026W, stronger effect = lower value 0.997 | S. cerevisiae deletion strains, locus YLL041C, strain sdh2, stronger effect = lower value 0.993 | S. cerevisiae deletion strains, locus YLR027C, strain aat2, stronger effect = lower value 0.995 | S. cerevisiae deletion strains, locus YLR039C, strain RIC1, stronger effect = lower value 0.962 | S. cerevisiae deletion strains, locus YLR058C, strain SHM2, stronger effect = lower value 0.988 | S. cerevisiae deletion strains, locus YLR102C, strain apc9, stronger effect = lower value 0.962 | S. cerevisiae deletion strains, locus YLR113W, strain HOG1, stronger effect = lower value 1.1 | S. cerevisiae deletion strains, locus YLR221C, strain rsa3, stronger effect = lower value 0.99 | S. cerevisiae deletion strains, locus YLR258W, strain gsy2, stronger effect = lower value 0.99 | S. cerevisiae deletion strains, locus YLR262C, strain YPT6 (second series), stronger effect = lower value 0.997 | S. cerevisiae deletion strains, locus YLR262C, strain YPT6, stronger effect = lower value 0.992 | S. cerevisiae deletion strains, locus YLR268W, strain sec22, stronger effect = lower value 0.978 | S. cerevisiae deletion strains, locus YLR320W, strain mms22, stronger effect = lower value 0.96 | S. cerevisiae deletion strains, locus YLR330W, strain CHS5, stronger effect = lower value 0.968 | S. cerevisiae deletion strains, locus YLR342W, strain FKS1 (second series), stronger effect = lower value 1.02 | S. cerevisiae deletion strains, locus YLR342W, strain FKS1, stronger effect = lower value 1 | S. cerevisiae deletion strains, locus YLR357W, strain rsc2, stronger effect = lower value 0.963 | S. cerevisiae deletion strains, locus YLR370C, strain arc18, stronger effect = lower value 0.979 | S. cerevisiae deletion strains, locus YLR371W, strain rom2, stronger effect = lower value 0.962 | S. cerevisiae deletion strains, locus YLR384C, strain iki3, stronger effect = lower value 0.998 | S. cerevisiae deletion strains, locus YLR418C, strain cdc73, stronger effect = lower value 0.989 | S. cerevisiae deletion strains, locus YML016C, strain PPZ1, stronger effect = lower value 0.978 | S. cerevisiae deletion strains, locus YML032C, strain rad52, stronger effect = lower value 0.963 | S. cerevisiae deletion strains, locus YML120C, strain ndi1, stronger effect = lower value 0.971 | S. cerevisiae deletion strains, locus YML124C, strain tub3, stronger effect = lower value 0.964 | S. cerevisiae deletion strains, locus YMR058W, strain fet3, stronger effect = lower value 0.987 | S. cerevisiae deletion strains, locus YMR078C, strain ctf18, stronger effect = lower value 0.976 | S. cerevisiae deletion strains, locus YMR125W, strain sto1, stronger effect = lower value 0.973 | S. cerevisiae deletion strains, locus YMR129W, stronger effect = lower value 0.979 | S. cerevisiae deletion strains, locus YMR205C, strain PFK2, stronger effect = lower value 0.958 | S. cerevisiae deletion strains, locus YMR223W, strain ubp8, stronger effect = lower value 0.99 | S. cerevisiae deletion strains, locus YMR231W, strain pep5, stronger effect = lower value 0.987 | S. cerevisiae deletion strains, locus YMR263W, strain SAP30, stronger effect = lower value 0.985 | S. cerevisiae deletion strains, locus YMR307W, strain GAS1, stronger effect = lower value 1.12 | S. cerevisiae deletion strains, locus YNL067W, strain RPL9B, stronger effect = lower value 0.991 | S. cerevisiae deletion strains, locus YNL071W, strain lat1, stronger effect = lower value 0.981 | S. cerevisiae deletion strains, locus YNL128W, strain TEP1, stronger effect = lower value 0.971 | S. cerevisiae deletion strains, locus YNL153C, strain GIM3, stronger effect = lower value 0.987 | S. cerevisiae deletion strains, locus YNL183C, strain NPR1, stronger effect = lower value 0.935 | S. cerevisiae deletion strains, locus YNL209W, strain ssb2, stronger effect = lower value 1.02 | S. cerevisiae deletion strains, locus YNL233W, strain BNI4, stronger effect = lower value 0.996 | S. cerevisiae deletion strains, locus YNL248C, strain rpa49, stronger effect = lower value 1.02 | S. cerevisiae deletion strains, locus YNL250W, strain rad50, stronger effect = lower value 0.95 | S. cerevisiae deletion strains, locus YNL271C, strain bni1, stronger effect = lower value 0.963 | S. cerevisiae deletion strains, locus YNL298W, strain CLA4, stronger effect = lower value 0.974 | S. cerevisiae deletion strains, locus YNL307C, strain MCK1, stronger effect = lower value 0.982 | S. cerevisiae deletion strains, locus YNL322C, strain KRE1 (second series), stronger effect = lower value 0.983 | S. cerevisiae deletion strains, locus YNL322C, strain KRE1, stronger effect = lower value 0.972 | S. cerevisiae deletion strains, locus YNR049C, strain mso1, stronger effect = lower value 0.994 | S. cerevisiae deletion strains, locus YNR052C, strain pop2, stronger effect = lower value 0.968 | S. cerevisiae deletion strains, locus YOL006C, strain TOP1, stronger effect = lower value 1.02 | S. cerevisiae deletion strains, locus YOL012C, strain htz1 0.945 | S. cerevisiae deletion strains, locus YOL147C, strain pex11, stronger effect = lower value 0.982 | S. cerevisiae deletion strains, locus YOR001W, strain rrp6, stronger effect = lower value 0.961 | S. cerevisiae deletion strains, locus YOR061W, strain CKA2, stronger effect = lower value 0.978 | S. cerevisiae deletion strains, locus YOR069W, strain VPS5, stronger effect = lower value 0.983 | S. cerevisiae deletion strains, locus YOR070C, strain gyp1, stronger effect = lower value 0.996 | S. cerevisiae deletion strains, locus YOR080W, strain dia2, stronger effect = lower value 0.984 | S. cerevisiae deletion strains, locus YOR083W, strain WHI5, stronger effect = lower value 0.987 | S. cerevisiae deletion strains, locus YOR106W, strain vam3, stronger effect = lower value 1.03 | S. cerevisiae deletion strains, locus YOR136W, strain idh2, stronger effect = lower value 0.966 | S. cerevisiae deletion strains, locus YOR144C, strain elg1, stronger effect = lower value 0.962 | S. cerevisiae deletion strains, locus YOR184W, strain ser1, stronger effect = lower value 1.01 | S. cerevisiae deletion strains, locus YOR231W, strain MKK1, stronger effect = lower value 0.998 | S. cerevisiae deletion strains, locus YOR265W, strain rbl2, stronger effect = lower value 0.998 | S. cerevisiae deletion strains, locus YOR270C, strain vph1, stronger effect = lower value 0.834 | S. cerevisiae deletion strains, locus YOR290C, strain snf2, stronger effect = lower value 1.01 | S. cerevisiae deletion strains, locus YOR316C, strain cot1, stronger effect = lower value 0.947 | S. cerevisiae deletion strains, locus YPL051W, strain arl3, stronger effect = lower value 1 | S. cerevisiae deletion strains, locus YPL055C, strain LGE1, stronger effect = lower value 0.991 | S. cerevisiae deletion strains, locus YPL078C, strain atp4, stronger effect = lower value 0.998 | S. cerevisiae deletion strains, locus YPL106C, strain sse1, stronger effect = lower value 0.941 | S. cerevisiae deletion strains, locus YPL240C, strain hsp82, stronger effect = lower value 0.988 | S. cerevisiae deletion strains, locus YPL241C, strain CIN2, stronger effect = lower value 0.974 | S. cerevisiae deletion strains, locus YPL256C, strain CLN2, stronger effect = lower value 1.06 | S. cerevisiae deletion strains, locus YPR119W, strain clb2, stronger effect = lower value 0.955 | S. cerevisiae deletion strains, locus YPR141C, strain kar3, stronger effect = lower value 0.937 | S. cerevisiae deletion strains, locus YPR163C, strain tif3, stronger effect = lower value 0.971 | S. cerevisiae deletion strains, locus YPR167C, strain met16, stronger effect = lower value 0.945 | S. cerevisiae deletion strains, strain wtn01, stronger effect = lower value 0.973 | S. cerevisiae strains, strain wild type, stronger effect = lower value 0.98
